# According to PubChem BioAssay:
# Results filed as inconclusive are left out. Active and inactive are the calls of the source.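 How the source made its calls, unless noted: active means response below a set limit, under 55% cells CD8-positive and vesicle-bound, and CD8 cells' 90th-percentile brightness under 279; inactive means the rest.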
# How the values were obtained:
# [1] = yeast TOR pathway RPL19A-GFP modulators, primary screen, cell-based, S. cerevisiae, multiplex flow cytometry (AID 1862; in the data active means percent of DMSO control GFP below about 86%;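 further: lower values mimic rapamycin by blocking the RPL19A rise seen in DMSO cells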); details: S. cerevisiae RPL19A-GFP strain, flow cytometry fluorescence, 3 h; at 10 µM; stronger effect = lower value
# [2] = modulators of MEP2-GFP levels in yeast, primary screen, S. cerevisiae, multiplex flow cytometry (AID 1867;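 active means GFP response, as percent of the DMSO control, above the screen-wide mean plus 3 SD, about 139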;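 further: median GFP channel fluorescence of barcode-gated MEP2-GFP cells measured by flow cytometry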); details: S. cerevisiae MEP2-GFP strain, 3 h, at 10 µM, stronger effect = higher value, 100% means same as DMSO wells
# [3] = modulators of CIT2-GFP expression in yeast, primary screen, S. cerevisiae, GFP fusion, multiplex flow cytometry (AID 1870;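 active means percent response above a set limit, the screen-wide mean plus 3 SD, cut at about 130% in these data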;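 further: barcoded CIT2-GFP strain pooled with four other GFP strains with rapamycin as positive control; median GFP fluorescence per well over plate mean of DMSO wells so 100% = DMSO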); details: 3 h, at 10 µM, stronger effect = higher value
# [4] = modulators of LAP4-GFP expression in yeast, primary screen, S. cerevisiae, multiplex flow cytometry (AID 1873;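 active means GFP signal, as percent of the solvent control, above the screen mean plus 3 SD, about 149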); details: 3 h, at 10 µM, stronger effect = higher value
# [5] = modulators of AGP1-GFP expression in yeast TOR pathway, primary screen, cell-based, multiplex flow cytometry, S. cerevisiae (AID 1887;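 active means GFP signal above the screen-wide mean plus 3 SD, that is over about 124.5% of the solvent control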;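 further: AGP1-GFP fusion strain of S. cerevisiae within a five-strain barcoded multiplex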); details: 3 h, at 10 µM, stronger effect = higher value
# [6] = inhibitors of CD8+ T cell-vesicle binding, pilot screen, LFA-1/ICAM-1 modulator project, MLPCN validation set, flow cytometry (AID 2523); details: 2C mouse CD8+ T cells, at 7 µM, stronger effect = lower value; double positive events: measured here: CD8+/vesicle+ event percentage;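 on vesicle binding response: mean PE anti-B7-1 fluorescence of CD8+ cells relative to row control; 100% = QL9-loaded vesicles with DMSO vehicle in the same plate row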
# [7] = biological target: Integrin beta-1 (Homo sapiens) + Integrin alpha-4 (Homo sapiens) (UniProt P13612+P05556); experiment: inhibition of HUTS-21 binding to VLA-4, pilot screen, VLA-4 allosteric modulator project, U937 cells, HUTS-21 mAb, flow cytometry, validation set (AID 2674;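 active means inhibition above 50%, about 3 SD of the validation set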;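 further: antibody binding induced by the VLA-4 ligand LDV present at three times its Kd; 0% = LDV ligand with antibody and no compound and 100% = antibody without LDV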); details: HUTS-21 LIBS mAb binding, at 6.7 µM, stronger effect = higher value, binding induced by LDV ligand
# [8] = superoxide lowering in aged yeast cells, pilot screen, validation compound set (AID 2706;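 active means superoxide response below 65% of plate, a cut near 3 SD across the whole screen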;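 further: yeast exposed to compound for one week at 30 degrees C before staining; 100% = mean of all compound wells on the same plate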); details: S. cerevisiae aging, superoxide DHE fluorescence; at 10 µM; stronger effect = lower value
# [9] = biological target: Beta-adrenergic receptor kinase 1 (Homo sapiens) (UniProt P25098); experiment: GRK2 binders displacing RNA aptamer, biochemical, validation, human GRK2, bead flow cytometry (AID 488806;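 active means aptamer binding inhibition above 30%, about 3 SD of noise from non-fluorescent compounds; inactive means inhibition at or below 30%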); details: bead-bound GRK2, FAM-aptamer displacement, at 10 µM, stronger effect = higher value
# [10] = biological target: Beta-2 adrenergic receptor (Homo sapiens) (UniProt P07550); experiment: beta2AR agonists driving receptor internalization, pilot screen, cell-based, FAP fluorogen, flow cytometry, validation set (AID 504459;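 active means percent response above 42, roughly 3 SD of non-fluorescent test compounds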;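 further: agonist-driven loss of surface beta2AR via internalization measured by FAP dye flow cytometry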); details: Am2.2-beta2AR cells, FAP surface receptor flow cytometry; at 10 µM; stronger effect = higher value
# [11] = biological target: AP-2 complex subunit beta (Homo sapiens) (UniProt P63010); experiment: inhibitors of arrestin peptide binding to AP2, pilot screen, biochemical, validation set, GST-AP2 beads, flow cytometry (AID 504541;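 active means inhibition above 54%, about 3 SD of non-fluorescent compounds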;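 further: AP2 carries R879A mutation and is captured from E. coli lysate; bead-bound FITC arrestin peptide fluorescence measuring arrestin peptide binding to AP2; 0% = DMSO wells and 100% = excess unlabeled arrestin peptide control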); details: FITC arrestin peptide, at 10 µM, stronger effect = higher value, AP2 beta2 appendage fragment, R879A mutant
# [12] = yeast V-ATPase proton transport modulators, S. cerevisiae, pHLuorin, HTS validation (AID 504600; in the data active means response above about 15%;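 further: plate controls were DMSO for no effect and reference compound for full effect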); details: S. cerevisiae pHLuorin cytosolic pH, at 10 µM, stronger effect = higher value
# [13] = tested on: anti-desmoglein-3 scFv antibody binding to human DSG3; experiment: inhibitors of anti-DSG3 scFv binding to DSG3, pilot screen, biochemical, validation compound set, bead-based, flow cytometry (AID 588368;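 active means binding below the plate cutoff, the plate median minus 3 SD, with a reading above zero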;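 further: signal is the median channel fluorescence of bead-bound GFP antibody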); details: Protein G beads, DSG3-Fc, scFv-GFP binding, at 10 µM, stronger effect = lower value
# [14] = inhibitors of fungal efflux pumps CDR1, CDR2, MDR1, pilot screen, validation compound set, multiplex, phenotypic (AID 588506;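 active means efflux inhibition above 0.42, the validation set average plus 4 SD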;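 further: Nile Red retained in cells so higher fluorescence means more efflux inhibition; 0 = negative control wells and 1 = enniatin B 25 µM full block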); details: S. cerevisiae pump-expressing triplex, Nile Red efflux flow cytometry; at 10 µM; stronger effect = higher value; the pumps come from Candida albicans
# [15] = biological target: ATP-binding cassette sub-family B member 6 (Homo sapiens) (UniProt Q9NP58); experiment: ABCB6 transporter inhibitors, pilot screen, K562-ABCB6 cells, flow cytometry, validation set (AID 588550;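 active means inhibition above the screen-wide mean plus 3 SD, about 51%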;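 further: 0% = DMSO wells and 100% = benzethonium chloride 70 µM positive control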); details: K562-ABCB6 porphyrin accumulation, 1 h, at 10 µM, stronger effect = higher value
# [16] = promoters of myeloid differentiation in arrested cells, primary screen, cell-based, GFP/MAC1 double positive, flow cytometry, validation set (AID 588685;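 active means differentiation response of at least 50%, scaled between solvent and reference control, from cells with both markers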;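 further: compound exposure lasts four days before antibody staining and flow analysis; 0% = DMSO wells and 100% = 5 µM fulvestrant positive control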); details: ER-HoxA9 marrow cells, stronger effect = higher value, normalized: vehicle 0, fulvestrant 100
# Chain of ATP-binding cassette sub-family B member 6 (Homo sapiens) (Q9NP58 whole entry, looked up): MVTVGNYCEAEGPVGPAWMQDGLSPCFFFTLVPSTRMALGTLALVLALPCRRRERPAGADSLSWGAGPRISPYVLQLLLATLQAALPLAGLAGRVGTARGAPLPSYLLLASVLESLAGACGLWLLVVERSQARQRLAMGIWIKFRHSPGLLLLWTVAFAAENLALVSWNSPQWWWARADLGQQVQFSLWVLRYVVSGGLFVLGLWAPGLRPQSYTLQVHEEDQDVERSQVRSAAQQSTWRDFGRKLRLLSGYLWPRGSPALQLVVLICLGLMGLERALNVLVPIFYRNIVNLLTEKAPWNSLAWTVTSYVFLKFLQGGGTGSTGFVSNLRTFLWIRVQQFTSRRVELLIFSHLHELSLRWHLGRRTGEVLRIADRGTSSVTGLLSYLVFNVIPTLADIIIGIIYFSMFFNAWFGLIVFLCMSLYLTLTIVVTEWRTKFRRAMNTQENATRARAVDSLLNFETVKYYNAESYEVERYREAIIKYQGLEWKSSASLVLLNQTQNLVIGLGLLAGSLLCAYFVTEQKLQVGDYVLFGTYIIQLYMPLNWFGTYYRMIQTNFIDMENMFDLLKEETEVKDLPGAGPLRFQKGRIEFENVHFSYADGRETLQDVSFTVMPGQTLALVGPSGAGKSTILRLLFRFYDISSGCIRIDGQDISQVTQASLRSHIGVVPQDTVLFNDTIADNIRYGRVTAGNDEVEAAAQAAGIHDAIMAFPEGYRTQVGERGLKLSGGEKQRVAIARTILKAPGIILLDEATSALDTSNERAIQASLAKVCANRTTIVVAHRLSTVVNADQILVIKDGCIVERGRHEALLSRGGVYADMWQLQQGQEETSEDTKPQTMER
# Chain of Integrin beta-1 (Homo sapiens) + Integrin alpha-4 (Homo sapiens) (P05556 whole entry, looked up): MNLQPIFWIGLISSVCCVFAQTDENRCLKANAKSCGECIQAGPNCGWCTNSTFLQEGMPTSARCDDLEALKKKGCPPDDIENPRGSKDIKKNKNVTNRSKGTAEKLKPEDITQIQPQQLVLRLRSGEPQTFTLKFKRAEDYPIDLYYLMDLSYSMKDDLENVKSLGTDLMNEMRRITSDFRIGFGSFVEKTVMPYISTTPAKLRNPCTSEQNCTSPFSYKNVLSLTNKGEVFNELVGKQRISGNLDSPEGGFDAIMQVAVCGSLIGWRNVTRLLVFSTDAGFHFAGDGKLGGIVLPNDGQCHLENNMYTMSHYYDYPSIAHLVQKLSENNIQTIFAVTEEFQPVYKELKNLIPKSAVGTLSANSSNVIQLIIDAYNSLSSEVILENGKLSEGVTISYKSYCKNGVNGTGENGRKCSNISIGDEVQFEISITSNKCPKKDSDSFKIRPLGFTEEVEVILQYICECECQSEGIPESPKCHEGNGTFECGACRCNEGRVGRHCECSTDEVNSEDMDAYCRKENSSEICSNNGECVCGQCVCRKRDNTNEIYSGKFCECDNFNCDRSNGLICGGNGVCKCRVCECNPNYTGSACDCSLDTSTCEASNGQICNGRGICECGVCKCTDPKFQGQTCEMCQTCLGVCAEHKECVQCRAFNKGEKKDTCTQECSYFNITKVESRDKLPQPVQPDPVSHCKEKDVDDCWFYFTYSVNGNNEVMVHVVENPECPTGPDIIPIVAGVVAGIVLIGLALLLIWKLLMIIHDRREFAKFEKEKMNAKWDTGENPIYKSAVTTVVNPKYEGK
# Chain of Integrin beta-1 (Homo sapiens) + Integrin alpha-4 (Homo sapiens) (P13612 whole entry, looked up): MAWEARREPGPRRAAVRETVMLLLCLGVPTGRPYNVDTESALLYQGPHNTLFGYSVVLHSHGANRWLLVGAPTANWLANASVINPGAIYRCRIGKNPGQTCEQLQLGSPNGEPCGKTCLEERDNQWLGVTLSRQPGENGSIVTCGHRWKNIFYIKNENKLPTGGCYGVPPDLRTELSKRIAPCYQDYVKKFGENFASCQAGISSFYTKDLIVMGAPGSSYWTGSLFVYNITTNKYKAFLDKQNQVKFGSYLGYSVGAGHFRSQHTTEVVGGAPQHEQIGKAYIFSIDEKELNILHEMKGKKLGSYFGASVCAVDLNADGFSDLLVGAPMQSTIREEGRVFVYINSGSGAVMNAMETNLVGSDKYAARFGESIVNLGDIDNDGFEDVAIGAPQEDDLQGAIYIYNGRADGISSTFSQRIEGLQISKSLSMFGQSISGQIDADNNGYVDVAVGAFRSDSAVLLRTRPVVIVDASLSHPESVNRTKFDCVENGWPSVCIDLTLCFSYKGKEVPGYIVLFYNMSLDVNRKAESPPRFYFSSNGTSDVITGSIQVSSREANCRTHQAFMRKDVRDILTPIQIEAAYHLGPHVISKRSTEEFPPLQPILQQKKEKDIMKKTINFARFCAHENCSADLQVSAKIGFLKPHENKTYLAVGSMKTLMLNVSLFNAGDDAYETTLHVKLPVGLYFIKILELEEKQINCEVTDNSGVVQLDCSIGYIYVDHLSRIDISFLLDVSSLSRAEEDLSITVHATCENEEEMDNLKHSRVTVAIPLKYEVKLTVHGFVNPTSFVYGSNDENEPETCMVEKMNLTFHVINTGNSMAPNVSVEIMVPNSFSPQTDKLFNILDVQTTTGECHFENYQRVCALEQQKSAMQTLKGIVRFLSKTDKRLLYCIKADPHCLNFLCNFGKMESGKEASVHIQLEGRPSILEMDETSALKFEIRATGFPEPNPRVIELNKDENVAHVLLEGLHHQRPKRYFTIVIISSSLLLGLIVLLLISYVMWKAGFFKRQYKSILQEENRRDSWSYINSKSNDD
# Chain of AP-2 complex subunit beta (Homo sapiens) (P63010 whole entry, looked up, the tested form may be a part, one chain of several): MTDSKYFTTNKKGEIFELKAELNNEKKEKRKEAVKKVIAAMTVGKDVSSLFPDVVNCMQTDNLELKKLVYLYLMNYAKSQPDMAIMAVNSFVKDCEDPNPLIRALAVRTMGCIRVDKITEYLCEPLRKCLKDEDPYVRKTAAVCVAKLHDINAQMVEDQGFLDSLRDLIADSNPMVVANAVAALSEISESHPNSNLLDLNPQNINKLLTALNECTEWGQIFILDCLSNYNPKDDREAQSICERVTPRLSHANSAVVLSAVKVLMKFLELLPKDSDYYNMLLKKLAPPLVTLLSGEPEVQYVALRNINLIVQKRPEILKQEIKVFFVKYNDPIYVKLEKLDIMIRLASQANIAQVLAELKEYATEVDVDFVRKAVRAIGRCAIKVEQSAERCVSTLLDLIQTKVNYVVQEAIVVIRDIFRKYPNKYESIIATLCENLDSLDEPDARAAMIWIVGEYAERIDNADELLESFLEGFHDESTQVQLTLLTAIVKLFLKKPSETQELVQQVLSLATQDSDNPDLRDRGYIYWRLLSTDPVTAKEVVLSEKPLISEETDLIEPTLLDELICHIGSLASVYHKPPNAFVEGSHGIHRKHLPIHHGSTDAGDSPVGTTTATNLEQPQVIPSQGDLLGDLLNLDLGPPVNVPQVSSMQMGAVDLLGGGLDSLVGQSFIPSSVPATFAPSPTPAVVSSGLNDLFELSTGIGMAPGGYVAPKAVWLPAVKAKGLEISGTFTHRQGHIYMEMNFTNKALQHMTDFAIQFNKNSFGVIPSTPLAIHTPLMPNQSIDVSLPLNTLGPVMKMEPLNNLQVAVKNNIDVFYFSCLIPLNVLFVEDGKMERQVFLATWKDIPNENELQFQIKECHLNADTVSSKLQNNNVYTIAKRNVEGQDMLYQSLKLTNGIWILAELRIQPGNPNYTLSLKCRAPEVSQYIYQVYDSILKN
# Chain of Beta-2 adrenergic receptor (Homo sapiens) (P07550 whole entry, looked up): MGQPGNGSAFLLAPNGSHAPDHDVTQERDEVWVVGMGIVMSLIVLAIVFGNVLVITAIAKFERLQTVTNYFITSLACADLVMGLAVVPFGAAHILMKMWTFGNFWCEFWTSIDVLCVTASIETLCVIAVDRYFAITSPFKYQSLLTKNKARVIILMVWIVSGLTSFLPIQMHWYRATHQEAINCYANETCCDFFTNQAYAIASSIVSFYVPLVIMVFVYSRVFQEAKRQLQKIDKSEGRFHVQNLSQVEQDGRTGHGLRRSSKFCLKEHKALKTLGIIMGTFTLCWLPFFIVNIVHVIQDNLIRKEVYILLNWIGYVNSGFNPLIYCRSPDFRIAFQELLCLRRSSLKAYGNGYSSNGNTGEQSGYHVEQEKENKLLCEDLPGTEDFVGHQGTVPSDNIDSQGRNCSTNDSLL
# Chain of Beta-adrenergic receptor kinase 1 (Homo sapiens) (P25098 whole entry, looked up): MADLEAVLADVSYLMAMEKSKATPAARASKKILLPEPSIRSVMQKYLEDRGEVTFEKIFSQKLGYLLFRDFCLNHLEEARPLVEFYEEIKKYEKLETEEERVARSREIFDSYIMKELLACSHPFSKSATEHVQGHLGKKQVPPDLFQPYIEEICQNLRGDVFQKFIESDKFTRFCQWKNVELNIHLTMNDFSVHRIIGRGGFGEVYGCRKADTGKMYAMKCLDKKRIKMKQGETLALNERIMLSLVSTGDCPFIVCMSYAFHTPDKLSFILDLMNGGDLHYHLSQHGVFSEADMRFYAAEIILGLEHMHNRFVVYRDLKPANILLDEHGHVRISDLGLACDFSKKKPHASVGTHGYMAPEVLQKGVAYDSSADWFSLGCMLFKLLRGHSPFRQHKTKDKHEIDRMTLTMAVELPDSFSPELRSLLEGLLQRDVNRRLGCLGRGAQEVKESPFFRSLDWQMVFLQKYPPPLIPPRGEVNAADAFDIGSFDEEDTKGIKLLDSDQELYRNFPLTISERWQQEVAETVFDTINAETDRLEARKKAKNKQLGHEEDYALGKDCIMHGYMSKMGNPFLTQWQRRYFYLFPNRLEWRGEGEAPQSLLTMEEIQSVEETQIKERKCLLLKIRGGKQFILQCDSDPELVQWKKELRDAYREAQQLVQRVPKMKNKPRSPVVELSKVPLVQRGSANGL
Compound,percent of DMSO control GFP [1],GFP response vs DMSO [2],percent response of DMSO control [3],GFP response vs DMSO [4],"GFP response, % of DMSO [5]",double positive events [6],vesicle binding response [6],inhibition [7],superoxide response (% of plate) [8],aptamer binding inhibition [9],response [10],inhibition [11],response [12],binding (% of control) [13],efflux inhibition (fraction of control) [14],inhibition [15],differentiation response [16]
CC(=O)N(CCC(Cc1ccccc1)c1ccc2c(c1)OCO2)Cc1ccc(Cl)cc1 (stereo unspecified),93.9% (inactive),113% (inactive),103% (inactive),79.2% (inactive),92.2% (inactive),59.9%,165% (inactive),-9.06% (inactive),102% (inactive),-1% (inactive),-1.43% (inactive),-8.25% (inactive),-2% (inactive),104% (inactive),0.05 (inactive),6% (inactive),-3.28% (inactive)
Cc1coc2c1c(C)cc1oc(=O)c(Cc3ccccc3)c(C)c12,100% (inactive),98.7% (inactive),102% (inactive),93.7% (inactive),101% (inactive),56.9%,138% (inactive),-11.8% (inactive),90.7% (inactive),-1% (inactive),-0.64% (inactive),16.9% (inactive),18.1% (active),97.9% (inactive),-0.14 (inactive),1% (inactive),-8.96% (inactive)
COc1cc(CNCCc2ccccc2F)ccc1OCC(=O)N1CCCCC1,98.6% (inactive),104% (inactive),96.7% (inactive),114% (inactive),100% (inactive),57.8%,196% (inactive),-1.79% (inactive),103% (inactive),-1% (inactive),-8.73% (inactive),22.6% (inactive),-3.26% (inactive),98.2% (inactive),-0.35 (inactive),2% (inactive),29.6% (inactive)
CN(C)C(=O)Oc1ccc[n+](C)c1,102% (inactive),106% (inactive),94.2% (inactive),94.7% (inactive),95.9% (inactive),62.3%,1200% (inactive),0.58% (inactive),104% (inactive),4% (inactive),0.34% (inactive),16.8% (inactive),-1.45% (inactive),103% (inactive),-0.1 (inactive),13% (inactive),-1.71% (inactive)
CC12CC(c3ccccc3O1)C(C(=O)N1CCOCC1)C(=O)N2 (stereo unspecified),100% (inactive),103% (inactive),101% (inactive),85.2% (inactive),101% (inactive),60.3%,53.4% (inactive),2.55% (inactive),107% (inactive),6% (inactive),6.73% (inactive),-22.1% (inactive),0.44% (inactive),103% (inactive),-0.34 (inactive),8% (inactive),-1.88% (inactive)
OC(CCN1CCCC1)(c1ccccc1)C1CCCCC1 (stereo unspecified),87.3% (inactive),134% (inactive),102% (inactive),80.9% (inactive),89.4% (inactive),63.6%,284% (inactive),0.64% (inactive),93.8% (inactive),-1% (inactive),6.72% (inactive),34.9% (inactive),-6.1% (inactive),97.4% (inactive),0.12 (inactive),109% (active),-4.91% (inactive)
Nc1nc2c(nc(SCc3ccccc3Br)n2C2OC(CO)C(O)C2O)c(=O)[nH]1 (stereo unspecified),102% (inactive),97.4% (inactive),101% (inactive),108% (inactive),101% (inactive),62.7%,50.1% (inactive),-1.79% (inactive),94.9% (inactive),0% (inactive),17.9% (inactive),26.3% (inactive),-4.55% (inactive),90.9% (inactive),0.12 (inactive),1% (inactive),-23.2% (inactive)
NC(N)=NC(N)=Nc1ccc2ccccc2c1,102% (inactive),97.4% (inactive),104% (inactive),85.4% (inactive),95.8% (inactive),58.7%,183% (inactive),3.67% (inactive),106% (inactive),1% (inactive),18% (inactive),16% (inactive),-3.32% (inactive),97.8% (inactive),-0.21 (inactive),-3% (inactive),-0.8% (inactive)
COc1ccc(C=O)c(OC)c1,100% (inactive),98.6% (inactive),99% (inactive),99.5% (inactive),104% (inactive),60.9%,188% (inactive),26.1% (inactive),93.3% (inactive),1% (inactive),-22.1% (inactive),62.3% (active),-1.57% (inactive),101% (inactive),0.08 (inactive),-6% (inactive),-9.91% (inactive)
CSCCC(NC(C)=O)C(=O)Oc1ccc2c3c(c(=O)oc2c1)CCCC3 (stereo unspecified),102% (inactive),101% (inactive),105% (inactive),99.9% (inactive),100% (inactive),61.1%,56% (inactive),3.7% (inactive),102% (inactive),4% (inactive),-6.44% (inactive),17.4% (inactive),-2.62% (inactive),93.2% (inactive),-0.01 (inactive),11% (inactive),0.24% (inactive)
COc1cc(C(=O)OCCn2c(=O)c3c(ncn3CCN(C)C)n(C)c2=O)cc(OC)c1OC,106% (inactive),103% (inactive),101% (inactive),112% (inactive),117% (inactive),62.6%,156% (inactive),4.84% (inactive),115% (inactive),6% (inactive),-24.2% (inactive),-2.34% (inactive),-26.2% (inactive),112% (inactive),-0.13 (inactive),9% (inactive),-6.96% (inactive)
CC(C)(C)NCC(O)COc1cccc2c1C[C@H](O)[C@H](O)C2 (stereo partly specified),104% (inactive),108% (inactive),98.9% (inactive),88.1% (inactive),98.1% (inactive),62.6%,1270% (inactive),-16% (inactive),104% (inactive),3% (inactive),0.85% (inactive),55.4% (active),-3.23% (inactive),99.2% (inactive),0.05 (inactive),17% (inactive),14.9% (inactive)
NS(=O)(=O)c1cc(C2(O)NC(=O)c3ccccc32)ccc1Cl (stereo unspecified),101% (inactive),117% (inactive),115% (inactive),78.7% (inactive),89.6% (inactive),58.2%,252% (inactive),-16.8% (inactive),110% (inactive),-6% (inactive),-3.96% (inactive),-17.4% (inactive),1.36% (inactive),105% (inactive),-0.13 (inactive),9% (inactive),4.09% (inactive)
Nc1ccc(S(=O)(=O)NC(=O)c2ccccc2)cc1,100% (inactive),103% (inactive),96.6% (inactive),99.9% (inactive),100% (inactive),57.6%,30.6% (inactive),-6.68% (inactive),110% (inactive),1% (inactive),-5.78% (inactive),-15.4% (inactive),5.4% (inactive),99.3% (inactive),-0.07 (inactive),11% (inactive),1.22% (inactive)
COc1ccc(CCN(C)Cc2nc(Cc3ccc(OC)c(OC)c3)no2)cc1OC,100% (inactive),105% (inactive),102% (inactive),109% (inactive),108% (inactive),62.5%,222% (inactive),15.1% (inactive),92.6% (inactive),1% (inactive),-13.9% (inactive),2.64% (inactive),8.73% (inactive),98.8% (inactive),0 (inactive),1% (inactive),29.5% (inactive)
CCN1C(=O)C(CC(=O)Nc2ccc(OC)cc2)N(CCc2ccc(F)cc2)C1=S (stereo unspecified),96.9% (inactive),98.5% (inactive),93.9% (inactive),124% (inactive),96.2% (inactive),60.7%,292% (inactive),-3.16% (inactive),102% (inactive),2% (inactive),5.66% (inactive),50.8% (inactive),-3.51% (inactive),102% (inactive),0.19 (inactive),3% (inactive),8.8% (inactive)
CCOC(=O)c1ccc(NC(=S)NCCc2ccccc2F)cc1,100% (inactive),107% (inactive),101% (inactive),111% (inactive),93.7% (inactive),68.7%,1410% (inactive),-21.2% (inactive),98.7% (inactive),3% (inactive),2.84% (inactive),18.6% (inactive),1.24% (inactive),104% (inactive),0.58 (active),-3% (inactive),9.04% (inactive)
CC1(C)C(=O)OC(C(=O)c2ccc(Cl)cc2)C(C)(C)C1=O (stereo unspecified),103% (inactive),90.9% (inactive),107% (inactive),97.3% (inactive),103% (inactive),66.1%,261% (inactive),-11.9% (inactive),104% (inactive),2% (inactive),-5.23% (inactive),-10.6% (inactive),-4.25% (inactive),99.3% (inactive),-0.01 (inactive),-4% (inactive),-4.64% (inactive)
